Unmarked numbers belong to inactive results. Records with an inconclusive call do not appear. Activity calls are given as the source filed them. Unless noted, the call rests on the fitted dose curve; in most records, active means well fitted curve in the direction sought with a large enough effect in the repeat runs; inconclusive means weak or mixed curves; inactive means no such curve, though single readings can be large; an effect the other way counts as inactive or inconclusive.

Experimental findings from PubChem BioAssay (Tox21) are described below.

Assay [1] is described as follows: qHTS assay to identify small molecule antagonists of the estrogen related receptor (ERR) signaling pathway from Tox21 library - cell viability counter screen (AID 1224834). Further: nearly all actives have a fitted effect of over 30% in size. Further: potency means the concentration at half of the fitted maximal effect. An outline of the steps: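 Fluorescence from CellTiter-Fluor gives the viability read-out, taken 30 min after reagent addition. Before that, ERR cells seeded 6 h earlier were incubated with compounds for 17.5 h at 37 C.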

Assay [2] deals with Luciferin 4-monooxygenase (Photinus pyralis) (UniProt P08659). Kind of assay: qHTS assay to identify small molecule inhibitors of firefly luciferase (AID 1224835). Further: nearly all actives have a fitted effect of over 25% in size. An outline of the steps: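 Quantitative HTS format; KM concentrations of both substrates. Purified P. pyralis FLuc activity quantified from luminescence images.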
Chain of Luciferin 4-monooxygenase (Photinus pyralis) (P08659 whole entry, looked up): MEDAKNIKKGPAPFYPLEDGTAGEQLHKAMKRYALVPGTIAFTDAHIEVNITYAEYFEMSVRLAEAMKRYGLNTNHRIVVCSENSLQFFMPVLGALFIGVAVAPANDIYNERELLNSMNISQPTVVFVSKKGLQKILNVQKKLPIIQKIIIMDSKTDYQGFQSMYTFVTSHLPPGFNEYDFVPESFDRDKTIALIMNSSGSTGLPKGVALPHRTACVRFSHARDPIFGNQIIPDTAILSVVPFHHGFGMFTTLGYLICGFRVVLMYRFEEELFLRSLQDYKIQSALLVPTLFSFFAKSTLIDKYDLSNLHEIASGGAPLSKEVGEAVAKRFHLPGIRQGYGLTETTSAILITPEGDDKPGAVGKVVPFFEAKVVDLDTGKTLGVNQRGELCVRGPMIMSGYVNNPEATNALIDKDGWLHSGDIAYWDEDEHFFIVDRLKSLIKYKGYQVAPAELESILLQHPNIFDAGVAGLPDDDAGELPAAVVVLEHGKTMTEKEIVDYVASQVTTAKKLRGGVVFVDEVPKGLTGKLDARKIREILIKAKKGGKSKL
The nature of assay [3]: qHTS assay to identify small molecule antagonists of the constitutive androstane receptor (CAR) signaling pathway - cell viability counter screen (AID 1224837). Further: nearly all actives have a fitted effect of over 45% in size. Further: potency means the concentration at half of the fitted maximal effect. Put shortly: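 HepG2-CYP2B6-hCAR cells, 2500/well, 4 hr pre-incubation; compound titration, 15 conc.; CITCO 50 nM final; 23 hr, 37 C/5% CO2; CellTiter-Fluor, fluorescence intensity.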
Assay [4] has as its target Nuclear receptor subfamily 1 group I member 3 (Homo sapiens) (UniProt Q14994). Kind of assay: qHTS assay to identify small molecule antagonists of the constitutive androstane receptor (CAR) signaling pathway (AID 1224838).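 Further: HepG2 cells stably expressing hCAR with CYP2B6 luciferase reporter stimulated by CITCO; nearly all actives have a fitted effect of over 40% in size.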 Further: potency means the concentration at half of the fitted maximal effect. An outline of the steps: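 HepG2-CYP2B6-hCAR cells; 4 h pre-incubation; cpd (15 conc) + CITCO 50 nM final; 24 h, 37 C/5% CO2; ONE-Glo, luminescence.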

For assay [5] the target is unchanged. Kind of assay: qHTS assay to identify small molecule agonists of the constitutive androstane receptor (CAR) signaling pathway (AID 1224839).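 Further: HepG2 cells stably carrying human CAR and a CYP2B6 luciferase reporter; nearly all actives have a fitted effect of over 15% in size.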 An outline of the steps: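 Luminescent ONE-Glo read-out after 24 hr, 37 C exposure of double-stable HepG2-CYP2B6-hCAR reporter cells to a 15-point compound series, in the presence of 0.75 uM PK11195 (final).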
Assay [6] can be described thus: qHTS assay to identify small molecule antagonists of the estrogen related receptor signaling pathway with the pleiotropic PPARgamma coactivator (PGC) from Tox21 10K library - cell viability counter screen (AID 1224840; active means well fitted cell-killing curve with a large enough effect in the repeat runs, not every such curve was filed as active; further: nearly all actives have a fitted effect of over 40% in size). Put shortly:
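PGC/ERR cells, 2,000/well; 6 h pre-incubation 37 C/5% CO2; cpd in DMSO via pin tool; 17.5 h 37 C; CellTiter-Fluor, 30 min; fluorescence.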

The nature of assay [7]: qHTS assay to identify small molecule agonists of H2AX (AID 1224845; active means well fitted activation curve with a large enough effect in the signal ratio in the repeat runs, not every such curve was filed as active; the % refers to the signal ratio). An outline of the steps: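 Wild-type CHO-K1 cells plated overnight, then exposed 3 hr at 37C to compounds at 15 concentrations (0.76% DMSO). Lysed, then HTRF anti-pH2AX(S139)-cryptate/anti-H2AX-d2 detection after 24 hr at room temperature; emissions 665 and 620 nm.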
Assay [8] can be described thus: qHTS assay to identify small molecule agonists of the hypoxia (HIF-1) signaling pathway (AID 1224846; active means well fitted activation curve with a large enough effect in the signal ratio in the repeat runs, not every such curve was filed as active; the % refers to the signal ratio). Put shortly:
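Cell line: CellSensor HRE-bla ME-180; 2,000 cells/well; 0.5% dialyzed FBS; 5 h preincubation; DMSO compound pin transfer; 17 h, 37C, 5% CO2; CCF4-AM added; bla FRET signal scored for activation.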

Assay [9] can be described thus: qHTS assay to identify small molecule agonists of H2AX - cell viability counter screen (AID 1224847; calls by dose curve; further: top concentration of the series differs between compounds; nearly all actives have a fitted effect of over 30% in size). Put shortly:
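Counter-screen for viability: CellTiter-Glo ATP luminescence read after 3 h compound treatment (15-point titration, 0.76% DMSO final) of CHO-K1 cells at 37C, with 30 min room-temperature reagent incubation.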

Assay [10] in a line: qHTS RealTime-Glo MT Cell Viability Assay in HepG2 cells - 24 hour (AID 1224867). Further: nearly all actives have a fitted effect of over 50% in size. An outline of the steps:
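Tox21 10K library screened in qHTS format on HepG2 cells carrying RealTime-Glo reagents. Compounds were added after a 5 h preincubation, and the luminescent signal from continuous culture was measured repeatedly during 40 h treatment.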

Assay [11] in a line: qHTS RealTime-Glo MT Cell Viability Assay in HEK293 cells - 32 hour (AID 1224868). Further: nearly all actives have a fitted effect of over 50% in size. Further: potency means the concentration at half of the fitted maximal effect. On activity change, negative = cytotoxic: top concentration of the series differs between compounds. Put shortly:
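Luminescence generated by NanoLuc from substrate produced by living HEK293 cells served as the viability signal. Each value reflects the reading at its stated time point during continuous 40 h compound exposure at 37 C.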

The nature of assay [12]: A CellTox Green Cytotoxicity Assay to monitor cytotoxicity in HEK293 cells - 0 hour (AID 1224869). Further: nearly all actives have a fitted effect of over 50% in size. An outline of the steps:
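Nonlytic real-time cytotoxicity: HEK293 + CellTox Green reagent plated, 5 h preincubation, pintool compound addition (23 nL in DMSO), 37 C for 40 h, fluorescence measured at successive time points.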

Assay [13] is described as follows: qHTS assay to identify small molecule antagonists of the estrogen related receptor signaling pathway with the pleiotropic PPARgamma coactivator (PGC) from Tox21 10K library (AID 1224841; call rule not given here; further: actives are mostly falling curves and most rising ones were filed inactive; nearly all actives have a fitted effect of over 50% in size). Put shortly: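 PGC/ERR cell line, 2,000 cells/well; 6 h pre-incubation 37 C/5% CO2; compounds (DMSO) pinned in; 18 h, 37 C; One-Glo, 30 min RT; luminescence.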
Assay [14] in a line: qHTS assay to identify small molecule agonists of the estrogen related receptor signaling pathway with the pleiotropic PPARgamma coactivator (PGC) from Tox21 10K library (AID 1224842). Further: nearly all actives have a fitted effect of over 15% in size. Put shortly:
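PGC/ERR reporter cells (NTP line) were seeded 2,000 per well, rested 6 h at 37 C/5% CO2, then pin-dosed with compounds in DMSO for 18 h at 37 C; luciferase read by One-Glo luminescence after 30 min at room temperature.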

The target of assay [15] is Thyrotropin receptor (Homo sapiens) (UniProt P16473). The assay can be described thus: qHTS assay to identify small molecule agonists of the thyroid stimulating hormone receptor (TSHR) signaling pathway (AID 1224843; calls by dose curve; further: nearly all actives have a fitted effect of over 45% in size). Put shortly:
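TSHR-expressing HEK293 cells (800 per well) were exposed to compounds for 30 min at room temperature. cAMP was then detected by HTRF competition with cAMP-d2 and anti-cAMP cryptate, read after 1 h at room temperature. Fifteen concentrations, triplicate.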

Assay [16] is described as follows: qHTS assay to identify small molecule agonists of the hypoxia (HIF-1) signaling pathway - cell viability counter screen (AID 1224844; calls by dose curve; further: nearly all actives have a fitted effect of over 50% in size; further: potency means the concentration at half of the fitted maximal effect). Put shortly:
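ME-180 HRE-bla cells, 2,000/well, 0.5% dialyzed FBS; 5 hr settle, 17 hr compound at 37C/5% CO2; CCF4-AM reporter read first, then CellTiter-Glo luminescence after 30 min RT.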

Assay [17] can be described thus: qHTS assay to identify small molecule agonists of the estrogen related receptor (ERR) signaling pathway from Tox21 library (AID 1224849; calls by dose curve; further: nearly all actives have a fitted effect of over 15% in size). As to conditions: ERR reporter cell line, ONE-Glo luciferase, 18 h; at 92.4 µM (top of the series) unless noted. Put shortly: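 ERR cells, 6 h pre-incubation 37 C/5% CO2; cpd in DMSO pinned; 18 h 37 C; ONE-Glo added, 30 min RT; luminescence read. Agonist mode, qHTS.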

Assay [18] in a line: qHTS assay to identify small molecule antagonists of the estrogen related receptor (ERR) signaling pathway from Tox21 library (AID 1224848). Further: nearly all actives have a fitted effect of over 50% in size. Put shortly: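 Cells: ERR line, 2,000/well; 6 h preincubation 37 C/5% CO2. Cpd in DMSO via pin tool; 18 h, 37 C. ONE-Glo, 30 min RT, luminescence.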
Assay [19] is described as follows: qHTS assay to identify small molecule agonists of the constitutive androstane receptor (CAR) signaling pathway - cell viability counter screen (AID 1224836). Further: nearly all actives have a fitted effect of over 45% in size. An outline of the steps: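 Cell viability multiplexed with the CAR agonist screen: CellTiter-Fluor fluorescence after 23 hr at 37 C. HepG2-CYP2B6-hCAR cells got compounds at 15 concentrations with PK11195 at 0.75 uM final.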
On the % scale 0 is the no-effect control and ±100 the full control effect.

Chain of Nuclear receptor subfamily 1 group I member 3 (Homo sapiens) (Q14994 whole entry, looked up): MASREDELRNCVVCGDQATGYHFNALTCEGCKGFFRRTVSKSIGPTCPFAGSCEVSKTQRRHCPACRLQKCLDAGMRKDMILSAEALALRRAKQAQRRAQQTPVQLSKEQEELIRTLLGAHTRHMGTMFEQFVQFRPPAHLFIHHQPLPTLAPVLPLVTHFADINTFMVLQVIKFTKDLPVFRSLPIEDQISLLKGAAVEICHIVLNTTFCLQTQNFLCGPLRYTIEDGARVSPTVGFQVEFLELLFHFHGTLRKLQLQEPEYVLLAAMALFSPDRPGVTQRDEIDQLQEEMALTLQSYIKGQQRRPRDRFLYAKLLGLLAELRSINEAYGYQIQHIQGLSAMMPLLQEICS
Chain of Thyrotropin receptor (Homo sapiens) (P16473 whole entry, looked up): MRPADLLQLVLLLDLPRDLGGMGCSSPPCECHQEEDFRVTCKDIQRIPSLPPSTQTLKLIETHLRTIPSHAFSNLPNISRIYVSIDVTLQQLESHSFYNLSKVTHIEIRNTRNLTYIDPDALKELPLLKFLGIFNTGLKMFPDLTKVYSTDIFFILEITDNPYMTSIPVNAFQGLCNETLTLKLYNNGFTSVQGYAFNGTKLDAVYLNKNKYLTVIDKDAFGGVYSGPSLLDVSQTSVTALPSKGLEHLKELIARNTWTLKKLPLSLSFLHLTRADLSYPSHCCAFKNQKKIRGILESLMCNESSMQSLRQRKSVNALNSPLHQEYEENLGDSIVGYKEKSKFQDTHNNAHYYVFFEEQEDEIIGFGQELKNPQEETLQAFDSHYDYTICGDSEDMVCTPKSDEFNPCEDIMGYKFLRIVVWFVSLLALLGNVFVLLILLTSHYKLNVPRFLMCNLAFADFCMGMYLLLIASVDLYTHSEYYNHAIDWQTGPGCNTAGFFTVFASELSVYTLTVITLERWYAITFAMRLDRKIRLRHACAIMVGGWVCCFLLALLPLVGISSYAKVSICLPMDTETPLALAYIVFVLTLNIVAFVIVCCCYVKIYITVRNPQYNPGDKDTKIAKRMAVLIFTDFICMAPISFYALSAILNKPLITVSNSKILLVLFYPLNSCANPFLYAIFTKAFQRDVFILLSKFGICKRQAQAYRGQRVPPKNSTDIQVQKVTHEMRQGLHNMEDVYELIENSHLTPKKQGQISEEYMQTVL

Turning to `CCOCCC(=O)OCC`, the Potency result in assay [1], in assay [2], in [3], in assay [4], in assay [5] and in assay [6] was “inactive” each time. The Potency entry in [7], in assay [9], in assay [10], in assay [11] and in [12] was “inactive” each time. In addition, in assay [8], the compound was classed as inactive.

Turning to `CN1CCCN(C(c2ccccc2)c2ccc(Cl)cc2)CC1` (centres undefined), the Potency in [1] is 29.8 µM (active); in assay [3], 29.8 µM (active); in assay [16], 21.3 µM (active). The Potency entry in [2], in [5], in assay [13], in assay [14], in assay [15] and in assay [7] was “inactive” throughout. Besides, the Potency result in assay [12] was “inactive”. In addition, the activity change, positive = activation in assay [17] was -29.3% [at 42.5 µM].

For `CC(CN(CCN(CC(C)OCCO)CC(C)OCCO)CC(C)OCCO)OCCO` (centres undefined), the Potency result in assay [1], in assay [2], in assay [3], in assay [6], in [15] and in assay [16] was “inactive” each time. Further, the Potency result in assay [7] and in assay [12] was “inactive” throughout. The call in assay [8] was inactive. Further, the Potency in assay [11] is 23.7 µM (active).

Regarding `CCNc1nc(N)nc(Cl)n1`, the Potency entry in [1], in [2], in assay [3], in assay [5], in [6] and in [13] was “inactive” throughout. In addition, the Potency entry in [14], in assay [15], in assay [16], in assay [9], in assay [18] and in [10] was “inactive” each time. The Potency entry in assay [11] and in [12] was “inactive” each time. Besides, in assay [4], the Potency is 24.3 µM (active). In addition, in [8], the result was inactive. Also, the activity change, positive = activation in [17] was 3.57%.

Turning to `NC(=O)c1ccccc1[N+](=O)[O-]`, the Potency entry in assay [1], in [2], in assay [3], in assay [6], in assay [15] and in [7] was “inactive” each time. Moreover, the Potency entry in [9], in [10], in assay [11] and in [12] was “inactive” each time. Further, the result in assay [8] was inactive.

For the compound `CC(=O)OCC(C)C`, the Potency result in assay [1], in [2], in [3], in assay [4], in assay [5] and in [6] was “inactive” in each case. Also, the Potency result in assay [16], in assay [7], in assay [9], in assay [10], in [11] and in assay [12] was “inactive” in each case. Further, the result in [8] was inactive.

For `CSSc1ccoc1C`, the Potency entry in assay [1], in assay [2], in [3], in assay [4], in assay [5] and in [6] was “inactive” in each case. Also, the Potency entry in assay [15], in assay [7], in assay [9], in assay [10] and in [12] was “inactive” throughout. In assay [8], the result was inactive.

For `O=C1CC[C@@H](C(=O)O)N1`, the Potency entry in [1], in assay [2], in assay [3], in assay [4], in assay [5] and in assay [6] was “inactive” in each case. Besides, the Potency entry in [13], in [14], in [15], in assay [7], in assay [9] and in assay [18] was “inactive” throughout. The Potency entry in [10] and in assay [11] was “inactive” throughout. The compound was called inactive in [8]. For the same compound, the activity change, positive = activation in assay [17] is 3.84% [at 42.5 µM].

On to `CC1=CC[C@@H]2C[C@H]1C2(C)C`, for which the viability change, negative = cytotoxic in assay [1] was 2.93% [at 19 µM]; in [19], 1.82% [at 19 µM]; in [6] it was -1.25% [at 19 µM]. The activity change, negative = cytotoxicity in assay [3] is -2.4% [at 19 µM]; in assay [16], 7.49% [at 15.8 µM]; in assay [9], 0.589% [at 31.6 µM]; in assay [10] it was 0.892% [at 15.8 µM]. Also, the activation in assay [15] was 21.3% [at 19 µM]; in [8], -1.3% [at 15.8 µM]. Also, in assay [7], the activation (H2AX phosphorylation) was 1.37% [at 31.6 µM]. In addition, the activity change, negative = cytotoxic in assay [11] was 2.23% [at 15.8 µM]. The cytotoxicity in assay [12] was 0.458% [at 15.8 µM].
